Compound activity deposited in PubChem by National Center for Advancing Translational Sciences (NCATS).
Hits are enriched below; roughly 2.4% of the tested compounds scored in any of these assays.
Cruzain inh noDet = cruzain (T. cruzi) inhibition without detergent; P25779; purified cruzain, Z-FR-AMC fluorescence, no detergent; Potency, µM, for the others: max response, negative = inhibition, most hits filed as inhibitors; 200,000 tested, 2.3% active; AID 1476;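 further: plate controls were enzyme without inhibitor for no effect and buffer without enzyme for full effect; nearly all actives have a fitted effect of over 40% in size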
Target sequence (P25779 123-467 limits assumed): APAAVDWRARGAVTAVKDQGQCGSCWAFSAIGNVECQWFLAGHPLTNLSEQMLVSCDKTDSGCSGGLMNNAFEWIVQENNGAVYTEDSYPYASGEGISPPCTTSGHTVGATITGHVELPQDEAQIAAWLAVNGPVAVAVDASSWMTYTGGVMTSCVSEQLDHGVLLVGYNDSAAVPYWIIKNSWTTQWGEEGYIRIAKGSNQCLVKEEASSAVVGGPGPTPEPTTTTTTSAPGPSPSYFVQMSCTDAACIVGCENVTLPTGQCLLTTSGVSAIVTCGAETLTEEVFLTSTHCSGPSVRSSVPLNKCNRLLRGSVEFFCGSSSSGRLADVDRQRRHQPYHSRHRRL
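Purified cruzain at 1.5 nM, pre-incubated 15 min with compound at room temperature in 100 mM sodium acetate pH 5.5, 5 mM DTT, 0.00005% Triton X-100. Reaction started with 2 uM Z-FR-AMC; AMC fluorescence increase over 60 s gives rate.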
Cruzain Triton = cruzain (T. cruzi) inhibition with detergent; purified cruzain, Z-FR-AMC fluorescence, 0.01% Triton; Potency, µM, without a hit: max response, negative = inhibition, usual class: inhibitors; 200,000 tested, 0.43% active; AID 1478;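 further: plate controls were neutral wells for no effect and buffer without enzyme for full effect; nearly all actives have a fitted effect of over 40% in size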
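In this qHTS format, compounds are incubated with 1.5 nM cruzain for 15 min at room temperature before 2 uM Z-FR-AMC is added. Release of AMC is followed at 360/450 nm, and progress is taken as the 60 s fluorescence difference.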
* = called active by the depositor; ? = inconclusive. The call rests on the fitted dose curve; in most records, active means well fitted curve in the direction sought with a large enough effect; inconclusive means small, poorly fitted or top-dose-only effect, or another doubt; inactive means no such curve, though single readings can be large; an effect the other way counts as inactive or inconclusive. Potency means the concentration at half of the fitted maximal effect.

SMILES | Cruzain inh noDet | Cruzain Triton
CCCCCn1c(N)c(-c2nc3ccccc3o2)c2c([N+](=O)[O-])nn(C)c(=O)c21 | ? | -7%
COc1ccc(-c2csc(NC(=O)c3ccc(S(=O)(=O)N4CCc5ccccc5C4)cc3)n2)cc1 | 5µM* | 0%
Cc1cccc(NC(=O)Cn2c(=O)n(Cc3ccc(C(=O)NCc4ccc5c(c4)OCO5)cc3)c(=O)c3ccccc32)c1 | 4µM* | 6%
COC(=O)c1ccc(NC(=O)CCn2cnnn2)cc1 | -3% | 0%
Cn1nnc(C(O)CNCc2cccs2)n1 (stereo not drawn) | 3% | 3%
COc1ccc(-c2cn3cccnc3n2)cc1NC(=O)c1cc(C)cc(C)c1 | 4% | -4%
N.N.N.N.N.N.N.N.N.N.N.N.N.N.O.O.[Cl-].[Cl-].[Cl-].[Cl-].[Cl-].[Cl-].[Ru].[Ru].[Ru] | -10% | -6%
CCCN1CCN(c2ncnc3sc(C(=O)Nc4ccc(N(CC)CC)cc4C)c(C)c23)CC1 | -22% | -2%
CCCC[C@@H](C=O)NC(=O)[C@H](CC(C)C)NC(=O)[C@H](CC(C)C)NC(C)=O | 0.0032µM* | ?
Cc1ccccc1NC(=O)COC(=O)/C=C/c1cn(-c2ccccc2)nc1-c1cccnc1 | 25µM* | -5%
Oc1ccc(N=C/C=C/c2cccc(Br)c2)cc1-c1nc2ccccc2s1 | 20µM* | -6%
CCOc1ccc(-c2nc3c(C#N)c[nH]n3c2NC2CCCC2)cc1 | 9% | -1%
CCn1c2ccccc2c2cc(/C=N/n3c(C)nnc3C)ccc21 | ? | -16%
Cc1ccc(O)c(NC(=O)CCSc2nc(-c3ccco3)cc(C(F)(F)F)n2)c1 | -5% | -11%
COc1ccc(C)cc1NC(=O)C(OC(=O)CNC(=O)c1ccc(Br)cc1)c1ccccc1 (stereo not drawn) | 10µM* | 7.9µM*
CCc1ccc(CNC(=O)C2Cc3cc(S(=O)(=O)N4CCCCCC4)ccc3N2C(C)=O)cc1 (stereo not drawn) | -6% | 2%
Cc1cc(-c2csc(N)n2)c(C)n1C | ? | -30%
Cc1cccc(OCCn2cc(/C=N/NC(=O)c3ccncc3)c3ccccc32)c1 | ? | -8%
CC1OC(n2cc(F)c(=O)[nH]c2=O)C(O)C1O (stereo not drawn) | -1% | 4%
N#C/C(=C\c1cn(Cc2ccccc2)c2ccccc12)C(=O)NCc1ccco1 | -13% | -6%
COc1cc2c(cc1OC)[C@@]13CCN4C=C5CCO[C@H]6CC(=O)N2[C@@H]1C6[C@H]5C[C@H]43 (stereo partly drawn) | 3% | 3%
Cc1ccc(C(=O)Nc2nc(-c3cc(Cl)sc3Cl)cs2)cc1 | ? | 5%
CCCN1CCN(c2ncnc3sc(C(=O)Nc4cccc(Cl)c4C)c(C)c23)CC1 | 16µM* | 2.2µM*
CCc1nc(C)cn1S(=O)(=O)c1ccc(Cl)c(Cl)c1OC | -7% | -9%
Cc1nn(-c2ccccc2)c(N2CCCC2)c1/C=N/NC(=O)c1cc2ccccc2cc1O | 16µM* | -7%
SMILES | Cruzain inh noDet | Cruzain Triton
CCOC(=O)C1=C(CP(=O)(c2ccccc2)c2ccccc2)NC(=O)NC1c1ccc(OC)cc1 (stereo not drawn) | -1% | -3%
CC1(C)Cc2c(c(N3CCCCC3)[nH]c(=S)c2C#N)CS1 | 13µM* | -1%
O=C(Nc1ccccc1N1CCN(c2ccccc2)CC1)C12CC3CC(CC(C3)C1)C2 | 25µM* | 5%
COc1ccc2c(CNCCc3ccccc3)c(C(=O)O)n(Cc3cccc(F)c3)c2c1 | 21% | -5%
CCCNC(=O)c1cc2c3ccccc3n(C)c2s1 | -2% | -18%
COc1cccc(CS(=O)(=O)c2nnnn2CC(C)C)c1 | -1% | -2%
CCOC(=O)C1=C(N)n2c(s/c(=C\c3ccco3)c2=O)=C(C(=O)OCC)C1c1ccco1 (stereo not drawn) | 7.9µM* | -6%
CCc1cccc(CC)c1NC(=O)C(Cc1ccccc1)NS(=O)(=O)c1cccc2nsnc12 (stereo not drawn) | -12% | -3%
COc1ccccc1-c1noc(-c2ccc(NCc3cccnc3)c([N+](=O)[O-])c2)n1 | ? | -1%
Cc1ccc(CNC(=O)c2cnc(N3CCCCC3)c3ccccc23)cc1 | -9% | -13%
Cc1ccc(NC(=O)/C(=C/c2ccncc2)NC(=O)c2ccccc2)cc1 | -8% | -4%
COc1ccccc1Nc1sc(C(=O)c2ccc(C)cc2C)c(N)c1S(=O)(=O)c1ccccc1 | 7.9µM* | -1%
CCCn1c(=O)c(C(=O)NNS(=O)(=O)c2ccc(C)cc2)c(O)c2ccccc21 | 13µM* | -4%
CCn1c2ccccc2c2cc(N)ccc21 | 7.9µM* | -2%
COC(=O)c1c(-n2c(C)cc(C=O)c2C)sc2c1CCCC2 | 7.9µM* | 4%
CC(=O)Nc1cc(NC(C)=O)cc(-c2nc3ccccc3[nH]2)c1 | -3% | -2%
COc1ccc(Cn2c(CCC(=O)NCc3ccc(Cl)cc3)nc3cccnc32)cc1 | 34% | -2%
COc1ccccc1Nc1sc(C(=O)c2ccc(F)cc2)c(N)c1S(=O)(=O)c1ccc(C)cc1 | 7.9µM* | -2%
CCOC(=O)c1cc(-c2ccccc2)sc1NC(=O)C(C)C | 4% | -14%
CCOc1ccc(CNC(=S)N/N=C/c2cccnc2)cc1 | -1% | -6%
CCC1CCCCN1CCCNC(=O)c1[nH]c2ccccc2c1Sc1ccc(Cl)cc1 (stereo not drawn) | 10% | -7%
Cc1ccc(NC(=O)Cn2c(=O)n(-c3ccc(Cl)c(Cl)c3)c(=O)c3c(C)c(C)sc32)c(C)c1 | -4% | -3%
Cc1nc(S(=O)(=O)c2ccc(Cl)cc2)c(NCc2ccccc2)o1 | 32µM* | ?
C=CCn1c(-c2ccccc2)c[nH]c1=S | 7% | 2%
COc1ccc2c(c1)C(=O)[C@H](OC(=O)Nc1ccc(C)c(Br)c1)[C@@H](c1ccc(OC)c(Br)c1)O2 | ? | -1%
SMILES | Cruzain inh noDet | Cruzain Triton
COc1ccc(CCn2c(C)cc(C(=O)CSc3nnc(N)s3)c2C)cc1 | ? | -3%
Cc1[nH]c2ccccc2c1CCNC(=O)c1ccc2c(c1[N+](=O)[O-])C(=O)c1ccccc1C2=O | 10µM* | 2%
COc1ccc(Nc2sc(C(=O)c3ccc(Cl)cc3)c(N)c2C(=O)Nc2ccccc2OC)cc1 | 4µM* | 0%
CCOc1ccc(C(=O)NC(=S)Nc2ccc(NC(=O)CC)cc2)cc1[N+](=O)[O-] | ? | -6%
O=C(CNC(=O)c1ccc([N+](=O)[O-])cc1)N/N=C\c1ccc(OC(=O)c2ccccc2)cc1 | 7.9µM* | -10%
O=C(CCC1CCCC1)N1CCc2c([nH]c3ccccc23)C1c1ccc(F)cc1 (stereo not drawn) | ? | 2%
Cc1cc(C)n(-c2nc(C)c(C)c(=O)n2CC(=O)Nc2ccc(Cl)c(Cl)c2)n1 | -5% | -3%
COc1ccc(Cl)cc1NC(=O)Nc1ccc(Br)cn1 | 13µM* | 0%
COc1ccc(OC)c(NC(=O)c2csnn2)c1 | -22% | -4%
CCOc1ccc(Br)cc1S(=O)(=O)Nc1ccc(C(=O)Nc2ccc(C)cc2)cc1 | 32µM* | -4%
CCOc1ccc(NC(=O)c2oc3ccccc3c2NC(=O)c2cc3ccccc3o2)cc1 | -15% | -1%
COc1cc(/C=C/c2nc3cc(Cl)ccc3c(=O)n2-c2ccc(C)cc2C)cc(OC)c1OC | -2% | 0%
CS(=O)(=O)N1CCN(c2nc(-c3ccc(F)cc3)cs2)CC1 | -1% | -2%
COc1ccc(Oc2nccc(-c3ccc(Cl)cc3)n2)cc1 | -3% | 2%
COc1ccc(C(=O)N(Cc2sccc2C)C2CCS(=O)(=O)C2)cc1Cl (stereo not drawn) | -4% | -3%
O=C(CN1C(=O)C2CC=CCC2C1=O)Nc1nnc(SCc2c(Cl)cccc2Cl)s1 (stereo not drawn) | 16µM* | 1%
